From the supplement of paper PMC6555819

Legend:
Assay in all cases: PBM binding z-score (relative to random genomic background probes); higher = stronger binding; sequences stand for … in GC…GCGATTGACAGCGTAGAATGAAGG
[1] = system: RARb homodimer (NR concentration 270 nM)
Procedure, shortened: (§1)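 Scanned fluorescence from custom Agilent 4×180K protein-binding microarrays was regression-normalized. Binding z-scores use random background probes as reference. Ligand-free nuclear receptor dimers were incubated on the arrays for 1 h and detected with antibodies against each partner (one per run).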

[2] = system: RARg:RXRa (NR concentration 270 nM, RXRa partner concentration 90 nM)
Procedure, shortened: as §1

[3] = system: RARg homodimer (NR concentration 270 nM)
Procedure, shortened: as §1

[4] = system: RXRa DBDmut IVT, anti-RXR (DBD mutation: RXRa K156A/R161A, NR concentration 90 nM)
Procedure, shortened: as §1

[5] = system: RXRa homodimer (NR concentration 180 nM)
Procedure, shortened: as §1

[6] = system: THRa:RXRa (NR concentration 90 nM, RXRa partner concentration 90 nM)
Procedure, shortened: as §1

[7] = system: THRa homodimer (NR concentration 90 nM)
Procedure, shortened: as §1

[8] = system: VDR:RXRa (NR concentration 270 nM, RXRa partner concentration 90 nM)
Procedure, shortened: as §1

[9] = system: VDR homodimer (NR concentration 270 nM)
Procedure, shortened: as §1

Sequence	PBM binding z-score [1]	PBM binding z-score [2]	PBM binding z-score [3]	PBM binding z-score [4]	PBM binding z-score [5]	PBM binding z-score [6]	PBM binding z-score [7]	PBM binding z-score [8]	PBM binding z-score [9]
TCATATCGGTAAAAGGTGAAAGTCGGTGTGGTAA	2.12	1.68	0.807	1.6	2.29	1.4	0.504	1.54	0.635
ACTAGCAGGCCAAGTTTCGGTCACTCAAACAAAG	1.95	1.68	1.53	0.194	-0.395	0.604	0.212	-0.204	-0.0934
TGAATGAGGTTAAAGATCCGGGAACGTGGCGTCG	0.578	1.5	1.05	1.22	2.61	2.12	0.411	1.03	0.437
AGAACGAGGGCACGCTGAGCTGATAGCAGAGTAG	0.904	1.83	2.12	1.48	1.2	1.39	-0.398	0.52	0.48
AGAACGAGGGCACGGTGAGTTGATAGCAGAGTAG	1.6	2.2	2.31	1.82	1.53	2.18	0.165	2.56	2.1
ACTATTAGTTGAGTTAGGGCAACCGATACGACGC	0.47	0.417	0.783	0.652	0.292	1.21	0.245	0.0394	0.368
ACTAGAAGGCCAAGTTTGGGTCACTCAAACAAAG	2.88	3.27	2.36	0.0906	1.29	3	1.32	1.28	0.626
CGAACTAGGTCTGAACAGGACAGTGAAGGATGAT	0.0456	0.195	0.136	-0.233	0.134	0.536	-0.761	-0.557	-0.4
TTACCAAGATGAAGGTCGTTGATCCCTCTGTAGA	0.806	0.203	0.0937	0.4	0.993	0.726	-0.149	0.991	0.756
CGAACTAGGTCCGAACAGGACAGTGAAGGATGAT	-0.462	-0.22	0.235	0.44	-0.527	0.105	-0.912	-0.576	-0.155
CAAACTAGGTCAGAACAGGACAGTGAAGGATGAT	2.11	2.51	3.33	0.474	1.28	3.7	0.447	0.899	0.417
CCTAGCAGGCCCGGGTCACTCAAGCATTTCGCTT	2.02	1.96	1.46	-0.519	2.43	2.71	1.3	1.43	0.294
CGTCCAAGGTCATAGAAGGTCAGTGAAGACAGAT	5.56	6.7	7.06	4.03	6.78	5.07	2.62	6.34	4
CGAAGTAGGTCAAGGACAGTGAATCTCCGCACGC	3.17	3.94	4.66	1.45	2.92	3.07	1.51	1.52	0.462
AGTCAAAGTTCAAGACGAGGTAACGTAAAGCACG	3.6	5.81	6.02	3.8	4.59	3.9	0.783	4.07	2.85
CGAACTAGGTCATTGGCAGGACAGTGAATAGTAA	2.75	4.52	4.07	2.36	2.52	3.09	0.749	2.07	0.995
TAGCCTAGGTCCTGCGGGCCAGTATAGTGTCGGC	-0.744	-0.626	-0.818	-1.46	-0.822	-1.56	-0.966	-1.05	-0.992
ATCTCTAGGTATCAAGTTCAGTGAAAGAGAGGAC	1.89	1.07	1.17	1.34	0.64	1.03	0.846	1.94	2.79
TCATATGGGTAATACAGGTGAAAGTCGGCATCTA	0.197	0.414	0.489	0.75	0.794	0.846	-0.109	0.677	-0.42
TAGCCTAGGTCGTGCGGGCCAGTATAGTGTCGGC	0.429	0.705	0.719	-0.774	0.344	0.675	-0.487	0.148	-0.502
AGAACGATGGCACGCTGAGTTGATAGCAGAGTAG	-0.907	-0.162	-0.0451	-0.483	-0.397	-0.632	-1.01	-0.574	-0.128
ATCGAAAGGTCGAGGTGATTATAGAGAAAGGGAA	2.72	4.24	4.23	0.927	4.29	2.54	0.338	2.43	0.821
ATACCAAGGTGATCTTGAGGTCGTTGATACTAAC	1.9	2.62	1.12	1.19	2.04	3.66	2.9	3.57	3.21
TCTTGTAGATCAACAGGTGGTTAAGAAAGATCGA	-0.322	-0.241	-0.25	0.571	-0.126	-0.453	-0.243	0.266	-0.227
CGAACTAGGTCAGAACGGGACAGTGAAGGATGAT	1.83	2.2	2.96	0.435	1.15	2.84	-0.119	0.281	-0.321
CAGCCTAGCTCAGGGCCAGTATAGGAGGAACGTT	-0.467	-0.693	-0.422	-0.824	-0.971	-0.848	-0.716	-0.907	-0.754

Sequence	PBM binding z-score [1]	PBM binding z-score [2]	PBM binding z-score [3]	PBM binding z-score [4]	PBM binding z-score [5]	PBM binding z-score [6]	PBM binding z-score [7]	PBM binding z-score [8]	PBM binding z-score [9]
CATATTAGTTGACCATAAGGGCAACCGAAGCTCG	2.07	1.61	1.37	0.612	0.942	1.95	1.35	0.551	1.14
ATCTCTAGGTAAAAATAGTTCAGTGAATGCAAAT	1.13	1.01	0.9	0.16	0.292	0.72	0.138	1.11	0.549
CCTCGGAGGACAACAGTAGGTCAGAGCTGCCAGA	2.54	1.94	2.24	0.271	0.593	1.67	0.256	–	-0.109
CGAACGAGGGCATGAGCTGATAGCAAATGCCGAT	0.6	1.19	1.39	1.96	1.06	1.15	-0.325	0.355	0.803
CGAACGAGGGCATGAGTTGACAGCAAATGCCGAT	0.912	1.52	1.6	2.28	0.957	1.45	-0.266	1.2	1.65
GCGACTGGTGCATCAGCAGGTTACCATAACTTAA	0.107	-0.0711	-0.351	-0.127	-0.12	0.163	-0.356	-0.435	-0.21
TCTATTAGTTGAACGGCAACCGACGAGTCCGTTT	-0.12	0.0941	-0.2	1.53	0.254	-0.127	0.107	0.759	0.971
CCTACTGGGCCACGGAAGGTCATTGATTCAGTGA	3.78	2.93	2.38	-0.515	2.57	3.67	0.727	2.83	1.2
TTGCCAAGGTGAAGGTCGTTGATCCCTCTGTAGA	1.62	1.23	1.02	0.0935	1.68	2.31	0.87	1.08	0.534
TAGCTTAGGTCATTGGGCCAGTATAGTACGCATC	3.1	4.29	4.56	2.23	3.26	3.37	2.15	2.4	1.36
ACAGACAGGTGACGAAGGTAACTCAGGCTATCAT	0.451	0.549	0.697	-0.564	0.578	1.03	0.0235	–	-0.374
ATCTCTAGGTAACAAGTTAAGTGAAAGAGAGGAC	0.585	0.726	0.704	-0.00477	0.663	1.29	0.846	0.232	0.307
GCGATTGGGGCAAAGCAGGTTACCATAAGGTTGG	1.1	0.454	0.635	0.0691	0.619	3.01	0.281	0.27	0.0482
GGAACCAGGGCAAGTTGATAGCAGAGTTTGATGG	1.71	1.17	1.52	1.85	0.254	1	1.21	0.319	0.898
CCTATTAGTTGACCATAAGGGCCACCGAAGCTCG	1.51	0.432	0.644	0.143	0.414	0.438	0.222	0.0922	0.354
CCAGACAGGTGAAAGTTAACTCAGTCTGGTACGC	0.569	0.669	0.306	-0.00485	1.2	0.251	-0.579	0.0177	-0.235
TAAGACAGGTGAAGGTAACTCAGGTACGCAGTCG	0.812	0.869	0.994	-0.391	0.793	1.48	0.449	0.46	0.487
TGTCAAAATTCAAAGGTAACGTAAGTATCCACAC	0.464	0.501	0.807	-0.417	0.772	1.16	-0.046	0.436	0.102
CGTCCAAGGTCAAAGGTCAGAGAAGAGATGACGG	5.36	8.94	8.33	3.99	10.6	4.84	2.39	6.75	3.54
CGTCCAAGGTCAAGGTCCGTGAAAGAGACTCGAA	4.19	6.16	6.84	3.57	5.96	3.82	2.69	–	2.27
AGAACGAGGGCACGCTGAGTTGATGGCAGAGTAG	1.37	2.06	2.33	1.76	1.53	1.89	0.0857	1.86	1.71
ACTATTAGTTGACTTAGGGCATCCGATACGACGC	0.597	0.218	0.979	0.909	0.613	0.97	0.239	0.439	0.435
GCTAGTTGATCAGTAAAAGGTCACACACCGGTCG	4.9	5.1	4.68	0.532	5.54	3.45	1.59	3.87	1.8
ATCTCTAGGTCAAGATAGTTCAGTGAATGCAAAT	3.89	4.63	5.48	1.58	3.14	3.35	1.71	4.44	1.73
CAAACTAGGTCACCTGAAGGTCAAAGTCCGCATG	5.57	8.05	7.61	2.29	6.63	4.16	2.96	5.59	3.86
GCGACAGGGGCATCAGCAGGTTACCATAACTTAA	1.23	1.9	0.934	0.988	0.871	1.61	0.015	0.517	0.188
